Laboratory results from PubChem BioAssay AID1159580 (chemical genetic matrix, 2015).
Among all 5,500 compounds or so, about 2,000 (36%) were called active. Roughly 18% stayed inconclusive and do not appear here. Rule as the data show it: active = normalized growth mostly below about 0.91 (no sharp cut-off); inconclusive = no clear call, values can overlap the other calls; inactive = mostly above about 0.92. The list shows a part of the results.

Assay: chemical genetic growth profiling, strain panel (AID 1159580);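 also: tested at 20 µM; growth read once vehicle control cultures reached saturation at 30 °C; 1 = growth at the plate median or of vehicle wells; lower values mean less growth of the strain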
Conditions: growth OD

Measured: normalized growth

OC[C@@H]1CCCN2CCCC[C@H]12
inactive: S. cerevisiae deletion strains, locus YJR066W, strain TOR1, active compounds read low 0.967 | S. cerevisiae deletion strains, locus YJR075W, strain HOC1, active compounds read low 1.02 | S. cerevisiae deletion strains, locus YKL009W, strain mrt4, active compounds read low 1.02 | S. cerevisiae deletion strains, locus YKL068W, active compounds read low 1.01 | S. cerevisiae deletion strains, locus YKL085W, strain MDH1 (second series), active compounds read low 1 | S. cerevisiae deletion strains, locus YKL085W, strain MDH1, active compounds read low 1 | S. cerevisiae deletion strains, locus YKL160W, strain elf1, active compounds read low 1.02 | S. cerevisiae deletion strains, locus YKR001C, strain vps1, active compounds read low 1.01 | S. cerevisiae deletion strains, locus YKR026C, strain gcn3, active compounds read low 1.06 | S. cerevisiae deletion strains, locus YKR091W, strain srl3, active compounds read low 1.02 | S. cerevisiae deletion strains, locus YLL001W, strain dnm1, active compounds read low 0.995 | S. cerevisiae deletion strains, locus YLL026W, active compounds read low 1.03 | S. cerevisiae deletion strains, locus YLL041C, strain sdh2, active compounds read low 1.01 | S. cerevisiae deletion strains, locus YLR027C, strain aat2, active compounds read low 1.02 | S. cerevisiae deletion strains, locus YLR039C, strain RIC1, active compounds read low 1.02 | S. cerevisiae deletion strains, locus YLR058C, strain SHM2, active compounds read low 1.01 | S. cerevisiae deletion strains, locus YLR102C, strain apc9, active compounds read low 1.01 | S. cerevisiae deletion strains, locus YLR113W, strain HOG1, active compounds read low 1.01 | S. cerevisiae deletion strains, locus YLR221C, strain rsa3, active compounds read low 1.02 | S. cerevisiae deletion strains, locus YLR258W, strain gsy2, active compounds read low 1.04 | S. cerevisiae deletion strains, locus YLR262C, strain YPT6 (second series), active compounds read low 1.04 | S. cerevisiae deletion strains, locus YLR262C, strain YPT6, active compounds read low 1.06 | S. cerevisiae deletion strains, locus YLR268W, strain sec22, active compounds read low 1.03 | S. cerevisiae deletion strains, locus YLR320W, strain mms22, active compounds read low 0.99 | S. cerevisiae deletion strains, locus YLR330W, strain CHS5, active compounds read low 0.98 | S. cerevisiae deletion strains, locus YLR342W, strain FKS1 (second series), active compounds read low 0.977 | S. cerevisiae deletion strains, locus YLR342W, strain FKS1, active compounds read low 1.03 | S. cerevisiae deletion strains, locus YLR357W, strain rsc2, active compounds read low 1.02 | S. cerevisiae deletion strains, locus YLR370C, strain arc18, active compounds read low 1.03 | S. cerevisiae deletion strains, locus YLR371W, strain rom2, active compounds read low 1.01 | S. cerevisiae deletion strains, locus YLR384C, strain iki3, active compounds read low 1.03 | S. cerevisiae deletion strains, locus YLR418C, strain cdc73, active compounds read low 1.03 | S. cerevisiae deletion strains, locus YML016C, strain PPZ1, active compounds read low 1 | S. cerevisiae deletion strains, locus YML032C, strain rad52, active compounds read low 0.995 | S. cerevisiae deletion strains, locus YML120C, strain ndi1, active compounds read low 1.03 | S. cerevisiae deletion strains, locus YML124C, strain tub3, active compounds read low 1 | S. cerevisiae deletion strains, locus YMR058W, strain fet3, active compounds read low 1.03 | S. cerevisiae deletion strains, locus YMR078C, strain ctf18, active compounds read low 1.01 | S. cerevisiae deletion strains, locus YMR125W, strain sto1, active compounds read low 1.05 | S. cerevisiae deletion strains, locus YMR129W, active compounds read low 1.04 | S. cerevisiae deletion strains, locus YMR205C, strain PFK2, active compounds read low 1.01 | S. cerevisiae deletion strains, locus YMR223W, strain ubp8, active compounds read low 1 | S. cerevisiae deletion strains, locus YMR231W, strain pep5, active compounds read low 1.04 | S. cerevisiae deletion strains, locus YMR263W, strain SAP30, active compounds read low 0.999 | S. cerevisiae deletion strains, locus YMR307W, strain GAS1, active compounds read low 1 | S. cerevisiae deletion strains, locus YNL067W, strain RPL9B, active compounds read low 1 | S. cerevisiae deletion strains, locus YNL071W, strain lat1, active compounds read low 1.03 | S. cerevisiae deletion strains, locus YNL183C, strain NPR1, active compounds read low 0.964 | S. cerevisiae deletion strains, locus YNL209W, strain ssb2, active compounds read low 1.02 | S. cerevisiae deletion strains, locus YNL233W, strain BNI4, active compounds read low 1.01 | S. cerevisiae deletion strains, locus YNL248C, strain rpa49, active compounds read low 1.03 | S. cerevisiae deletion strains, locus YNL250W, strain rad50, active compounds read low 1.03 | S. cerevisiae deletion strains, locus YNL271C, strain bni1, active compounds read low 1 | S. cerevisiae deletion strains, locus YNL298W, strain CLA4, active compounds read low 1.01 | S. cerevisiae deletion strains, locus YNL307C, strain MCK1, active compounds read low 1.03 | S. cerevisiae deletion strains, locus YNL322C, strain KRE1 (second series), active compounds read low 1.04 | S. cerevisiae deletion strains, locus YNL322C, strain KRE1, active compounds read low 1 | S. cerevisiae deletion strains, locus YNR049C, strain mso1, active compounds read low 1.03 | S. cerevisiae deletion strains, locus YNR052C, strain pop2, active compounds read low 1.01 | S. cerevisiae deletion strains, locus YOL006C, strain TOP1, active compounds read low 1.06 | S. cerevisiae deletion strains, locus YOL012C, strain htz1 0.808 | S. cerevisiae deletion strains, locus YOL147C, strain pex11, active compounds read low 1.02 | S. cerevisiae deletion strains, locus YOR001W, strain rrp6, active compounds read low 1.02 | S. cerevisiae deletion strains, locus YOR061W, strain CKA2, active compounds read low 1.01 | S. cerevisiae deletion strains, locus YOR069W, strain VPS5, active compounds read low 1.01 | S. cerevisiae deletion strains, locus YOR070C, strain gyp1, active compounds read low 1.04 | S. cerevisiae deletion strains, locus YOR080W, strain dia2, active compounds read low 1.03 | S. cerevisiae deletion strains, locus YOR083W, strain WHI5, active compounds read low 0.97 | S. cerevisiae deletion strains, locus YOR106W, strain vam3, active compounds read low 1.05 | S. cerevisiae deletion strains, locus YOR136W, strain idh2, active compounds read low 1.03 | S. cerevisiae deletion strains, locus YOR144C, strain elg1, active compounds read low 1.01 | S. cerevisiae deletion strains, locus YOR184W, strain ser1, active compounds read low 1.02 | S. cerevisiae deletion strains, locus YOR231W, strain MKK1, active compounds read low 1.03 | S. cerevisiae deletion strains, locus YOR265W, strain rbl2, active compounds read low 1.01 | S. cerevisiae deletion strains, locus YOR270C, strain vph1, active compounds read low 1.14 | S. cerevisiae deletion strains, locus YOR290C, strain snf2, active compounds read low 1.04 | S. cerevisiae deletion strains, locus YOR316C, strain cot1, active compounds read low 1.01 | S. cerevisiae deletion strains, locus YPL051W, strain arl3, active compounds read low 1.04 | S. cerevisiae deletion strains, locus YPL055C, strain LGE1, active compounds read low 1.01 | S. cerevisiae deletion strains, locus YPL078C, strain atp4, active compounds read low 1.04 | S. cerevisiae deletion strains, locus YPL106C, strain sse1, active compounds read low 1.03 | S. cerevisiae deletion strains, locus YPL240C, strain hsp82, active compounds read low 1.04 | S. cerevisiae deletion strains, locus YPL241C, strain CIN2, active compounds read low 1 | S. cerevisiae deletion strains, locus YPL256C, strain CLN2, active compounds read low 1.01 | S. cerevisiae deletion strains, locus YPR119W, strain clb2, active compounds read low 1.02 | S. cerevisiae deletion strains, locus YPR141C, strain kar3, active compounds read low 1.01 | S. cerevisiae deletion strains, locus YPR163C, strain tif3, active compounds read low 1.01 | S. cerevisiae deletion strains, locus YPR167C, strain met16, active compounds read low 1.01 | S. cerevisiae deletion strains, strain wtn01, active compounds read low 1.03 | S. cerevisiae strains, strain wild type, active compounds read low 0.979
